# From the antibiotic and cytotoxicity screens of Wong et al. (2023)
# Out of some 39,000 compounds screened, about 1,500 (3.8%) were called active. The list comes from a sample in which actives are over-represented; it also holds similar structures and randomly drawn compounds.
# Test system: HSkMC (human skeletal muscle cells)
# Test: cytotoxicity call (relative viability < 0.9)
# Conditions: 10 µM
row,SMILES,cytotoxicity call
1,C[C@H]1CN([C@@H](C)CO)S(=O)(=O)c2ccc(-c3cccnc3)cc2O[C@@H]1CN(C)CC1CCOCC1,inactive
2,Cc1ccc(S(=O)(=O)Nc2ccc3c(c2)C(=O)N([C@H](C)CO)C[C@H](C)[C@@H](CN(C)Cc2ccc(C(F)(F)F)cc2)OCCCC[C@@H](C)O3)cc1,inactive
3,O=C(CCCCC(=O)N/N=C/c1cc[n+]([O-])cc1)NO,inactive
4,C[C@H]1CN([C@@H](C)CO)C(=O)c2cccc(NC(=O)Nc3ccccc3)c2O[C@H]1CN(C)Cc1ccc(C(F)(F)F)cc1,inactive
5,CCOC(=O)c1cc2c(c(-c3cccc(-c4cccc(F)c4)c3)n1)[C@H](CCO)N(S(=O)C(C)(C)C)C2 (stereo not given in full),inactive
6,COc1ccc(S(=O)(=O)N(C)C[C@@H]2Oc3c(NC(=O)NC(C)C)cccc3C(=O)N([C@H](C)CO)C[C@@H]2C)cc1,inactive
7,Nc1ncnc2c1c(I)cn2[C@@H]1O[C@H](CO)[C@@H](O)[C@H]1O,inactive
8,NC(=O)c1ccco1,inactive
9,CC(=O)OCC(=O)C1(O)CCC2C3CCC4CC(O)CCC4(C)C3C(=O)CC21C (stereo not given),inactive
10,COc1ccc(CN(C)C[C@@H]2OCCCC[C@H](C)Oc3ccc(NC(=O)NC(C)C)cc3C(=O)N([C@H](C)CO)C[C@H]2C)cc1,inactive
11,COc1ccc(S(=O)(=O)N(C)C[C@H]2Oc3ccc(NC(=O)Cn4cnnn4)cc3CC(=O)N([C@@H](C)CO)C[C@H]2C)cc1,inactive
12,C[C@@H]1CN([C@@H](C)CO)S(=O)(=O)c2ccc(C#CCC3CCCC3)cc2O[C@@H]1CN(C)C(=O)CN(C)C,inactive
13,C[C@@H]1CN([C@@H](C)CO)C(=O)Cc2cc(NS(=O)(=O)c3ccc(F)cc3)ccc2O[C@H]1CN(C)Cc1ccc(-c2ccccc2)cc1,inactive
14,CSCC[C@H](NC(=O)[C@H](Cc1c[nH]c2ccccc12)NC(=O)CNC(=O)[C@@H](NC(=O)[C@H](Cc1ccc(OS(=O)(=O)O)cc1)NC(=O)[C@H](CC(=O)O)NC(=O)[C@H](CCC(N)=O)NC(=O)[C@@H]1CCC(=O)N1)[C@@H](C)O)C(=O)N[C@@H](CC(=O)O)C(=O)N[C@@H](Cc1ccccc1)C(N)=O,inactive
15,CC(C)NC(=O)Nc1ccc2c(c1)C(=O)N([C@@H](C)CO)C[C@H](C)[C@@H](CN(C)S(=O)(=O)c1ccccc1)O2,inactive
16,C[C@H](CO)N1C[C@H](C)[C@@H](CN(C)C(=O)Nc2ccc(F)cc2)OCCCC[C@H](C)Oc2ccc(NS(=O)(=O)c3cccs3)cc2C1=O,inactive
17,C[C@H](CO)N1C[C@H](C)[C@@H](CN(C)Cc2ccc(C(=O)O)cc2)Oc2c(NS(=O)(=O)c3cn(C)cn3)cccc2C1=O,inactive
18,C[C@H](CO)N1C[C@H](C)[C@H](CN(C)Cc2ccc(Oc3ccccc3)cc2)Oc2ccc(NS(=O)(=O)c3ccc(F)cc3)cc2CC1=O,active
19,COc1ccc(S(=O)(=O)Nc2ccc3c(c2)C(=O)N([C@@H](C)CO)C[C@@H](C)[C@@H](CN(C)Cc2ccccc2)OCCCC[C@H](C)O3)cc1,inactive
20,CC(C)NC(=O)Nc1ccc2c(c1)C(=O)N([C@H](C)CO)C[C@@H](C)[C@H](CN(C)S(C)(=O)=O)OCCCC[C@@H](C)O2,inactive

row,SMILES,cytotoxicity call
1,CCCn1c(=O)[nH]c(=O)c2[nH]cnc21,inactive
2,COc1ccc(S(=O)(=O)Nc2ccc3c(c2)C(=O)N([C@H](C)CO)C[C@@H](C)[C@@H](CN(C)S(C)(=O)=O)O3)cc1,inactive
3,C[C@@H]1CCCCO[C@@H](CN(C)S(C)(=O)=O)[C@@H](C)CN([C@@H](C)CO)C(=O)c2cc(NC(=O)CCCN(C)C)ccc2O1,inactive
4,C[C@H](CO)N1C[C@H](C)[C@H](CN(C)Cc2ccc(Oc3ccccc3)cc2)Oc2c(NC(=O)Nc3ccc(C(F)(F)F)cc3)cccc2C1=O,active
5,C[C@H](CO)N1C[C@H](C)[C@H](CN(C)CC2CC2)OCCCC[C@H](C)Oc2ccc(NC(=O)Nc3cccc4ccccc34)cc2C1=O,inactive
6,Cn1c(=O)c2c(ncn2CC(O)CO)n(C)c1=O (stereo not given),inactive
7,O=C(Nc1ccc([N+](=O)[O-])cc1Cl)c1cc(Cl)ccc1O,active
8,COC1CC(OC2C(C)OC(OC3C(C)=CCC4CC(CC5(C=CC(C)C(C6CCCCC6)O5)O4)OC(=O)C4C=C(C)C(O)C5OCC(=CC=CC3C)C45O)CC2OC)OC(C)C1O (stereo not given),inactive
9,O=C(C[C@@H]1CC[C@H](NS(=O)(=O)c2ccc(F)cc2)[C@H](CO)O1)NCc1ccc(Cl)c(Cl)c1,inactive
10,Cc1ccc(S(=O)(=O)Nc2ccc3c(c2)CC(=O)N([C@@H](C)CO)C[C@H](C)[C@H](CN(C)Cc2ccc(Cl)c(Cl)c2)O3)cc1,active
11,COc1ccc(NC(=O)Nc2ccc3c(c2)C(=O)N([C@H](C)CO)C[C@H](C)[C@H](CN(C)S(=O)(=O)c2c(C)noc2C)OCCCC[C@@H](C)O3)cc1,inactive
12,CC(=O)NCCCC[C@@H]1NC(=O)[C@H]2C[C@@H](C(=O)NCc3ccc(F)cc3)[C@@H](c3ccc(O)cc3)N2C1=O,inactive
13,COc1ccc(S(=O)(=O)N(C)C[C@@H]2OCCCC[C@H](C)Oc3ccc(NC(=O)Nc4c(C)noc4C)cc3C(=O)N([C@H](C)CO)C[C@H]2C)cc1,inactive
14,C[C@H](CO)N1C[C@H](C)[C@@H](CN(C)C(=O)Nc2cccc3ccccc23)Oc2ccc(NS(=O)(=O)c3ccc(F)cc3)cc2CC1=O,inactive
15,Cc1ccc(-c2ccc3c(c2)O[C@@H](CN(C)C(=O)NC(C)C)[C@H](C)CN([C@H](C)CO)S3(=O)=O)cc1,inactive
16,Cc1noc(C)c1NC(=O)Nc1cccc2c1O[C@H](CN(C)Cc1ccc(C(F)(F)F)cc1)[C@H](C)CN([C@@H](C)CO)C2=O,inactive
17,Cc1noc(C)c1NC(=O)N(C)C[C@@H]1OCCCC[C@H](C)Oc2ccc(NS(=O)(=O)c3ccc(F)cc3)cc2C(=O)N([C@H](C)CO)C[C@@H]1C,inactive
18,C[C@@H]1CN([C@@H](C)CO)C(=O)c2cc(NC(=O)Nc3cccc4ccccc34)ccc2O[C@@H](C)CCCCO[C@@H]1CN(C)CC1CCCCC1,active
19,COc1ccc(S(=O)(=O)N(C)C[C@@H]2Oc3ccc(NC(=O)Nc4ccc(Cl)c(Cl)c4)cc3CC(=O)N([C@@H](C)CO)C[C@@H]2C)cc1Cl,active
20,C[C@@H]1CN([C@H](C)CO)C(=O)Cc2cc(NC(=O)Cn3cnnn3)ccc2O[C@@H]1CN(C)C(=O)Nc1ccc(C(F)(F)F)cc1,inactive

row,SMILES,cytotoxicity call
1,Cc1ccc(S(=O)(=O)N(C)C[C@@H]2Oc3ccc(NC(=O)Nc4ccc(C(F)(F)F)cc4)cc3C(=O)N([C@H](C)CO)C[C@H]2C)cc1,inactive
2,C[C@@H]1CN([C@@H](C)CO)C(=O)c2c(c3ccccc3n2C)-c2ccccc2CO[C@H]1CN(C)C(=O)[C@H](C)c1ccccc1,inactive
3,C[C@@H]1CN([C@H](C)CO)S(=O)(=O)c2ccc(C#CCN(C)C)cc2O[C@@H]1CN(C)Cc1ccccc1F,inactive
4,COCC#Cc1cnc2c(c1)C(=O)N([C@@H](C)CO)C[C@@H](C)[C@@H](CN(C)S(=O)(=O)c1cn(C)cn1)O2,inactive
5,COc1cccc(S(=O)(=O)N(C)C[C@@H]2Oc3c(NC(=O)Nc4cccc5ccccc45)cccc3C(=O)N([C@@H](C)CO)C[C@H]2C)c1,inactive
6,COc1ccc2c3c([nH]c2c1)[C@H](CO)N(CC1CCCC1)C[C@]13CCN(CC1)C(=O)c1ccc(cc1)F,active
7,C=CCC[C@@H](Cc1ccc(F)cc1)C(=O)O[C@@H](CNC(=O)[C@@H](CC=C)CC(=O)N[C@H](CO)Cc1ccccc1)c1ccccc1,inactive
8,C[C@H]1CN([C@@H](C)CO)C(=O)c2cc(NC(=O)Nc3ccc(F)cc3)ccc2O[C@H]1CN(C)Cc1ccc(Cl)c(Cl)c1,inactive
9,COC(=O)C1=C(C)NC(C)=C(C(=O)OCCN2CCN(C(c3ccccc3)c3ccccc3)CC2)C1c1cccc([N+](=O)[O-])c1 (stereo not given),inactive
10,C[C@H]1CN([C@@H](C)CO)C(=O)c2cc(NS(=O)(=O)c3cn(C)cn3)ccc2O[C@@H]1CN(C)Cc1ccc(C(=O)O)cc1,inactive
11,COc1cc2nccc(Oc3ccc(NC(=O)C4(C(=O)Nc5ccc(F)cc5)CC4)cc3)c2cc1OC,active
12,NS(=O)(=O)OC[C@H]1C[C@@H](Nc2ccnc3cc(-c4cccc(SC(F)(F)F)c4)nn23)[C@H](O)[C@@H]1O,active
13,Nc1nc(Cl)nc2c1ncn2[C@H]1C[C@H](O)[C@@H](CO)O1,active
14,CC(C)NC(=O)Nc1cccc2c1O[C@H](CN(C)Cc1ccc(C(=O)O)cc1)[C@H](C)CN([C@@H](C)CO)C2=O,inactive
15,C[C@@H]1CN([C@H](C)CO)C(=O)c2cc(NC(=O)Nc3ccc4c(c3)OCO4)ccc2O[C@H]1CN(C)C(=O)Nc1cccc2ccccc12,inactive
16,C[C@H](CO)N1C[C@H](C)[C@@H](CN(C)C(=O)Nc2ccccc2)OCCCC[C@H](C)Oc2ccc(NC(=O)Cc3ccccc3)cc2C1=O,inactive
17,COc1ccc(NC(=O)N(C)C[C@@H]2Oc3ccc(NC(=O)Nc4ccc(C(F)(F)F)cc4)cc3CC(=O)N([C@@H](C)CO)C[C@@H]2C)cc1,inactive
18,C[C@@H]1CN([C@H](C)CO)C(=O)c2cc(NC(=O)Nc3ccc(C(F)(F)F)cc3)ccc2O[C@H]1CN(C)Cc1ccc(Cl)c(Cl)c1,active
19,Cn1cnc(CCNC(=O)C[C@@H]2CC[C@H]3[C@@H](COC[C@@H](O)CN3C(=O)Nc3ccc(Cl)cc3)O2)c1,inactive
20,C[C@@H]1CN([C@@H](C)CO)C(=O)Cc2cc(NC(=O)NC3CCCCC3)ccc2O[C@H]1CN(C)Cc1ccc(Cl)c(Cl)c1,inactive
